# Compound activity deposited in PubChem BioAssay by National Center for Advancing Translational Sciences (NCATS).
# HT1080-NT tox = qHTS for induction of synthetic lethality in tumor cells producing 2HG: qHTS for the HT-1080-NT fibrosarcoma cell line; HT-1080-NT fibrosarcoma viability, CellTiter-Glo ATP luminescence, 48 h; Potency, µM (series often up to 46.1 µM), inactives show at the top dose activity, negative = less viability, usual class: cytotoxic; 360,000 compounds, 1.6% hits; AID 686970, 2013;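 further: NT is the 2HG producing partner of a matched IDH1 knockdown line; potency means the concentration at half of the fitted maximal effect; 0% = DMSO-treated cells and -100% = media-only wells without cells; nearly all actives have a fitted effect of over 55% in size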
#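 HT-1080-NT fibrosarcoma cells (2HG-overproducing), 750 cells/well in RPMI with 5% FBS, dosed after 2 h and incubated 48 h at 37C. CellTiter-Glo luminescence normalized to DMSO and no-cell wells; concentration-response curves fitted and classed.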
# DT40 TDP1 no CPT = qHTS for Inhibitors of human tyrosyl-DNA phosphodiesterase 1 (TDP1): qHTS in cells in absence of CPT. 420,000 compounds, 15% hits. AID 686978, 2013. DT40 Tdp1-/- hTDP1 cells, no CPT, ATP luminescence, 48 h. Potency, µM (titrated, usually from 46.2 µM), for the others: top-dose activity change, negative = growth inhibition, usual class: inhibitors; further: potency means the concentration at half of the fitted maximal effect; nearly all actives have a fitted effect of over 55% in size
#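 Growth kinetics read by CellTiter-Glo luminescence after ≥48 hr at 37 °C. Cells: DT40 Tdp1-/- stably carrying human TDP1, 400 per well, compound exposure in the absence of CPT (DMSO vehicle).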
# DT40 TDP1 CPT = qHTS for Inhibitors of human tyrosyl-DNA phosphodiesterase 1 (TDP1): qHTS in cells in presence of CPT. chicken DT40 Tdp1-/-;hTDP1 cells + 20 nM CPT, ATP luminescence, 48 h. Potency, µM (doses to about 46.2 µM), without a hit: at the highest dose activity change, negative = growth inhibition, usual class: inhibitors. 420,000 compounds, 12% hits. AID 686979, 2013; further: potency means the concentration at half of the fitted maximal effect; nearly all actives have a fitted effect of over 55% in size
#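 Chicken DT40 Tdp1-/- cells complemented with human TDP1, 400 cells/well, exposed to compounds plus 20 nM camptothecin for at least 48 h at 37 C; viability read as ATP content by CellTiter-Glo luminescence.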
# HT1080 IDH1KD tx = qHTS for induction of synthetic lethality in tumor cells producing 2HG: qHTS for the HT-1080-IDH1KD cell line; Potency, µM (series often up to 46.1 µM), inactives show at the highest dose activity, negative = toxicity, hits mostly cytotoxic; HT-1080 IDH1 knockdown viability, ATP luminescence, 48 h; 360,000 compounds, 2% hits;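 further: potency means the concentration at half of the fitted maximal effect; 0% = DMSO wells and -100% = cell-free medium wells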
#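 % activity derives from luminescence (CellTiter-Glo), normalised to DMSO and no-cell wells. HT-1080-IDH1KD cells, 750/well, had 48 h compound exposure at 37 °C.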
# IL1B secr inh = qHTS for Inhibitors of Inflammasome Signaling: IL-1-beta AlphaLISA Primary Screen; THP-1 LPS/ATP IL-1B secretion, AlphaLISA, 16 h; active compounds read low; activity change, % at 57.5 µM; 360,000 compounds, 4.7% hits; in the data active means activity change below about -50%; inconclusive means mostly about -30% to -49%
#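 Secreted IL-1B measured by AlphaLISA bead assay after 16 h compound exposure of THP-1 cells; compounds (final up to 57.5 uM) added 1 h before LPS (250 ng/mL) and ATP (1.25 mM) stimulation; lower signal means less secretion.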
# Starred values were filed as active, the others as inactive; u = inconclusive; x = not tested or not shown. An excerpt weighted towards active compounds, which were near 19% of everything screened. Unless noted, the call rests on the fitted dose curve; in most records, active means well fitted curve in the direction sought with a large enough effect; inconclusive means small, poorly fitted or top-dose-only effect, or another doubt; inactive means no such curve, though single readings can be large; an effect the other way counts as inactive or inconclusive. Unless noted, on the % scale 0 is the no-effect control and ±100 the full control effect.
SMILES,HT1080-NT tox,DT40 TDP1 no CPT,DT40 TDP1 CPT,HT1080 IDH1KD tx,IL1B secr inh
CCOP(=O)(OCC)c1nc(/C=C/c2ccccc2)oc1NCc1ccc(OC)cc1,u,u,u,u,-7
C=CCSC1=N/C(=C\c2cc(OCC)c(OC(C)=O)c([N+](=O)[O-])c2)C(=O)S1,-3%,u,16µM*,6%,19
Cc1cc(Nc2ccc(F)c(F)c2)nc(-c2ccccc2O)n1,u,-26%,-21%,u,0
C=CCc1c(C)nc2c(OC)cccc2c1Cl,-6%,u,u,-2%,16
CNC(=S)N/N=C/c1cn(Cc2c(F)cccc2Cl)c2ccccc12,-15%,12µM*,u,-27%,38
Cc1ccc(-c2nc3cccnc3o2)cc1NC(=O)COc1ccc(C(C)(C)C)cc1,u,9.2µM*,15µM*,u,-9
CCCSc1nc2c(cnn2-c2ccccc2)c(=O)n1N,-1%,u,-2%,-10%,-63*
CSCCC(=O)N1CCCC(CNC(=O)c2ccc(-c3ccccc3)cc2)C1 (stereo unspecified),0%,u,u,-1%,16
Cc1cc(F)ccc1S(=O)(=O)Nc1ccc(O)c(Sc2ncn[nH]2)c1,-7%,0%,1%,2%,3
COc1ccc(C(=O)Nc2ccc(-c3cc4ccccc4oc3=O)c(C)c2)cc1OC,x,16µM*,18µM*,x,x
COc1ccc(Nc2ccc([N+](=O)[O-])cc2[N+](=O)[O-])cc1,3%,-21%,15%,-3%,0
Cn1c(=O)c2c(nc(N/N=C3\CCCc4ccccc43)n2Cc2ccc(F)cc2)n(C)c1=O,-10%,u,u,4%,40
COC(=O)c1ccc(COc2ccccc2/C=C(\C#N)C(=O)Nc2c(C)cc(C)cc2C)cc1,9.2µM*,10µM*,8.2µM*,18µM*,-79*
COC(=O)c1[nH]c(=O)c2ccccc2c1O,20%,0%,2.6µM*,18%,-1
CCO[C@H]1OC(C(=O)N2CCOCC2)=C[C@@H](c2ccc(C(F)(F)F)cc2)[C@@H]1CCCO,12%,u,0.52µM*,1%,-3
O=C(CNC(=S)NC(=O)c1ccc(Br)o1)c1ccccc1,-1%,u,16µM*,-1%,0
CCOC(=O)N1CCN(C2=C(NS(=O)(=O)c3ccc(Br)cc3)C(=O)c3ccccc3C2=O)CC1,-28%,16µM*,12µM*,u,13
Cc1ccc2cccc(NC3OC(=O)c4ccccc43)c2n1 (stereo unspecified),-1%,0%,23%,0%,25
COc1ccc(-c2csc(NC(=O)CCn3cnc4ccccc4c3=O)n2)cc1OC,-6%,18µM*,u,-2%,u
Cc1ccc(N2C(=O)C3C4C=CC(CNC(=S)N5CCN(c6cccc(C)c6)C(C)C5)(O4)C3C2=O)cc1 (stereo unspecified),30%,4.6µM*,9.2µM*,-3%,27
Cc1nnc(NC(=O)CCS(=O)(=O)Cc2ccccc2)s1,23%,u,10µM*,0%,-1
Cc1cc(C(=O)CN2C(=O)NC3(CCCc4ccccc43)C2=O)c(C)n1Cc1cccs1 (stereo unspecified),-21%,u,16µM*,-17%,u
CCOC(=O)C(=CN(CCc1ccccc1)CC(=O)OC)C(=O)OCC,20%,6%,-20%,15%,7
CCCN(C(=O)Cn1cnc2sc(C)c(S(=O)(=O)N3CCN(c4ncccn4)CC3)c2c1=O)c1cccc(C)c1,x,15µM*,-26%,x,x
